# Assay results: PubChem BioAssay AID1224817 (Yan Lab, Georgia Cancer Center, Augusta University, 2016)
# “And” between values parts separate entries of the source, which are not always exact repeats. Equal entries are not always repeated. Hit rate of the full screen: of about 2,000 compounds, about 25 (1%) were called active.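 Rule for the calls: active = log2 luciferase ratio at or below -0.5849, meaning signal at two thirds of solvent-only control or lower; inactive = the rest.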 Only a selection was taken, and actives are over-represented in it overall.
# Test: eIF4E expression suppression, luciferase knock-in reporter – cell-based, HT1080, primary screen (AID 1224817);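 note: luciferase reports endogenous eIF4E expression since it is co-expressed from the native EIF4E locus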
# Conditions: HT1080 EIF4E-luc2 knock-in reporter, 16 h, at 2.5 µM, active compounds read low
row,SMILES,log2 luciferase activity ratio
1,O=C(N/N=C/c1ccc2c(c1)CCC2)c1ccccc1O,0.157 (inactive)
2,O=C(O)CCn1cnc2c(=S)nc[nH]c21,-0.179 (inactive)
3,NC(Cc1c[nH]c2ccc([N+](=O)[O-])cc12)C(=O)O (stereo not drawn),0.208 (inactive)
4,O=C1Nc2ccccc2/C1=N\[O-].O=C1Nc2ccccc2/C1=N\[O-].[Cu+2],0.0071 (inactive)
5,CC1=C2[C@H]3OC(=O)[C@@H](C)[C@@H]3CC[C@@]2(C)C=C/C1=N\O,-0.026 (inactive)
6,COC(=O)[C@@]12OC[C@]34[C@H]([C@@H](O)[C@@H]1O)[C@@]1(C)C=C(OC5OC(CO)C(O)C(O)C5O)C(=O)[C@@H](C)[C@@H]1C[C@H]3OC(=O)[C@H](OC(=O)/C=C(\C)C(C)C)[C@@H]24 (stereo partly drawn),0.215 (inactive)
7,N#CC[N+]1(Cc2ccccn2)CCCC1,-0.0477 (inactive)
8,Cc1cc(N2CCOCC2)nc2ccc(Cc3ccc4nc(N5CCOCC5)cc(C)c4c3)cc12,0.197 (inactive)
9,OC1C(O)C(O)C(O)C(O)C1O (stereo not drawn),-0.102 (inactive)
10,Oc1ccc(-c2nc(-c3cccnc3)c(-c3ccc(F)cc3)[nH]2)cc1,-0.338 (inactive)
11,CCC(C(=O)C(C)C(O)C(C)CCc1ccc(C)c(O)c1C(=O)O)C1OC(CC)(C2CCC(O)(CC)C(C)O2)CC1C (stereo not drawn),-0.243 (inactive)
12,COc1cccc2c1C(CO)N1C(C#N)C3CC(C(=O)O)C(C1C2)N3C (stereo not drawn),-1.55 (active)
13,NNC(=O)CS(=O)(=O)Nc1ncccn1,-0.266 (inactive)
14,O=C(O)/C(=C/c1ccccc1)c1ccccc1,-0.172 (inactive)
15,Cc1c2cccc(Sc3ccccc3)c2c2c3c(cccc13)[S+](c1ccccc1)C2 (stereo not drawn),0.38 (inactive)
16,CC(C)(CC(=O)Nc1ccccc1)C(=O)O,-0.26 (inactive)
17,O=C(O)c1cccc(CN2CCCCC2)c1,0.0092 (inactive)
18,CCCNc1ncnc2[nH]ncc12,-0.531 (inactive)
19,CN(C)c1ccc2nc3c(C(=O)O)cc(=O)c(O)c-3oc2c1,-2.21 (active)
20,c1ccc2cc(-c3cc(-c4cc(-c5ccc6ccccc6c5)on4)no3)ccc2c1,0.0163 (inactive)
21,Cc1ncc(CSC(=N)N)n1Cc1ccccc1,0.207 (inactive)
22,Cc1cc(N)c2cc(OCCOc3ccc4nc(C)cc(N)c4c3)ccc2n1,-0.0306 (inactive)
23,CC1CN(CCO)CCN1c1ccccc1 (stereo not drawn),0.393 (inactive)
24,COc1ccc2c(c1)O[C@H]1c3ccc(O)cc3OC[C@@H]21,0.161 (inactive)

row,SMILES,log2 luciferase activity ratio
1,O=C(O)c1ccc(C(=O)O)c(C(=O)O)c1.[NH-]C1CCCCC1[NH-].[Pt+2],0.127 (inactive)
2,CC(C)Cn1cnc2c(SCc3ccc(Cl)cc3Cl)nc(N)nc21,0.484 (inactive)
3,Cc1cc(=O)oc2c(OS(C)(=O)=O)c(OS(C)(=O)=O)ccc12,0.0541 (inactive)
4,Oc1c(Cl)cc(C(c2cc(Cl)c(O)c(Cl)c2)C(c2cc(Cl)c(O)c(Cl)c2)c2cc(Cl)c(O)c(Cl)c2)cc1Cl,-0.198 (inactive)
5,C[n+]1cccc(/C=C/c2ccc3cccc(O)c3n2)c1,0.721 (inactive)
6,C[C@@H]1C(=O)C[C@H]2C(C)(C)CCC[C@]2(C)[C@@]1(O)CCc1ccoc1,-0.608 (active)
7,C=C1C(=O)OC2C1C(OC(=O)/C(C)=C/C)CC(O)(CCl)C1C(OC(C)=O)C=C(C)C21O (stereo not drawn),-1.14 (active)
8,COC(=O)[C@]1(C)CCC[C@]2(C)C3=CC(=O)[C@@]4(C(C)C)O[C@H]4[C@]3(O)CC[C@@H]12,-0.359 (inactive)
9,Cn1cc(NC(=O)c2cc(NC(=O)c3cc(NC=O)cn3C)cn2C)cc1C(=O)NCCC(=N)N,-0.0884 (inactive)
10,NNC(=O)Cc1cccnc1,0.269 (inactive)
11,Nc1nccc(Nc2ccc(S(N)(=O)=O)cc2)n1,-0.103 (inactive)
12,COc1ccc2c3c(ccc2c1)NC(C(=O)O)CC3 (stereo not drawn),1.85 (inactive)
13,COc1ccc(CCN(C)CCCC(C#N)(c2ccc(OC)c(OC)c2)C(C)C)cc1OC (stereo not drawn),-0.662 (active)
14,CN(C)Cc1cc(C(=O)O)cc(CN(C)C)c1O,-0.293 (inactive)
15,N=C(CC(=O)Nc1ccccn1)c1ccccc1,0.825 (inactive)
16,O=C1OC(c2ccc(O)c(-c3ccccc3)c2)(c2ccc(O)c(-c3ccccc3)c2)c2c(Cl)c(Cl)c(Cl)c(Cl)c21,-0.153 (inactive)
17,O=C1N[C@@H]([C@H]2CC[C@H](Cl)CN2)C(=O)N[C@H]1[C@H]1CC[C@H](Cl)CN1,-0.835 (active)
18,Cc1cc(=Nc2ccc3c(c2)c(N)cc(C)[n+]3C)nc(N)n1C,-0.0953 (inactive)
19,Sc1ccc2ccccc2c1CNCc1ccccc1,0.379 (inactive)
20,C[C@@H]1C[C@H]2[C@@H]3CCC4=CC(=O)C=C[C@]4(C)[C@@]3(Cl)[C@@H](Cl)C[C@]2(C)[C@@]1(O)C(=O)COP(=O)(O)O,0.28 (inactive)
21,CC(=O)CC(=O)Nc1ccc2ccccc2c1,0.376 (inactive)
22,COc1cccc2[nH]c(-c3ccccn3)nc12,1.75 (inactive)
23,O=C(CSc1nc2ccccc2s1)c1sc2sc3ccccc3[n+]2c1[O-],0.244 (inactive)
24,Cc1cc2ccccc2c[n+]1CC(O)C[n+]1cc2ccccc2cc1C,-0.0398 (inactive)

row,SMILES,log2 luciferase activity ratio
1,C=C1C(=O)OC2C1C(OC(=O)/C(C)=C/COC(C)=O)CC1(CO1)C1C(O)C=C(C)C21 (stereo not drawn),-0.477 (inactive)
2,O=C(O)/C=C\C(=O)Nc1ccccn1,0.0837 (inactive)
3,CN(C)CCCNc1cc(O)c2c(c1O)C(=O)c1ccccc1C2=O,1.39 (inactive)
4,O=C(O)c1ccc(Cc2ccccc2C(=O)O)cc1,-0.21 (inactive)
5,O=P(O)(CCP(=O)(O)c1ccccc1)c1ccccc1,0.225 (inactive)
6,CN(C)CC(O)c1ccc(Cl)c2ccccc12 (stereo not drawn),-0.0364 (inactive)
7,Nc1nc(Cl)cc(NCCO)n1,-0.615 (active)
8,NC(CCCCO)C(=O)O (stereo not drawn),0.0343 (inactive)
9,O=C(Nc1ccc(Nc2ccc3c(c2)C(=O)c2ccccc2C3=O)c2c1C(=O)c1ccccc1C2=O)c1ccccc1,0.326 (inactive)
10,C/C=C/c1cc2c(c(=O)o1)C(=O)[C@@H](O)[C@H](C)O2,0.166 (inactive)
11,CNC1C(OC2C(OC3C(O)C(O)C(N=C(N)N)C(O)C3N=C(N)N)OC(C)C2(O)/C=N/NC(N)=S)OC(CO)C(O)C1O (stereo not drawn),-0.0125 (inactive)
12,C=C1C(=O)OC2CC(C)C3(O)CCC(=O)C3(C)CC12 (stereo not drawn),-0.237 (inactive)
13,O=C(O)Cc1c[nH]c2ccc(F)cc12,-0.736 (active)
14,CC1/C=C/C=C/CC/C=C/C=C/C=C/C=C/C(OC2OC(C)C(O)C(N)C2O)CC2OC(CC(O)C(O)CCC(O)CC(O)CC(O)CC(=O)OC(C)C(C)C1O)CC(O)C2C(=O)O (stereo not drawn),-0.0951 (inactive) and -0.0559 (inactive)
15,OC(c1cc(C23CC4CC(CC(C4)C2)C3)nc2c(Cl)cc(Cl)cc12)C1CCCCN1 (stereo not drawn),0.104 (inactive)
16,N=C(N)SCc1cccc2c(=O)cc(-c3ccccc3)oc12,-0.583 (inactive)
17,CSc1nc(C)cc(Nc2ccc(O)c(CN3CCOCC3)c2)n1,0.0575 (inactive)
18,O=S1(=O)OC(c2ccc(O)cc2)(c2ccc(O)cc2)c2ccccc21,0.424 (inactive)
19,C/C(=N\NC1=NCCN1)c1cn(C2=NCCN2)nc1C,0.0578 (inactive)
20,Oc1c(C(O)(c2ccccc2)c2ccc3ccccc3c2O)ccc2ccccc12,0.313 (inactive)
21,O=C(O)C(O)C(O)C(O)C(=O)CO (stereo not drawn),-0.272 (inactive)
22,COc1c2c(cc3c1[C@@H]1Oc4c(ccc(O)c4CC=C(C)C)[C@@H]1CO3)OC(C)(C)C=C2,-0.0761 (inactive)
23,C/C(=N\[N+](C)(C)C)c1ccc(C)c(C)c1,-0.284 (inactive)
24,NCC(=O)C(O)C(O)C(O)CO (stereo not drawn),0.229 (inactive)

row,SMILES,log2 luciferase activity ratio
1,NC(N)=NC(N)=Nc1ccc(S(N)(=O)=O)cc1,-0.0076 (inactive)
2,O=C1c2cccc(O)c2C(=O)c2c(OC3OC(CO)C(O)C(O)C3O)cccc21 (stereo not drawn),-0.141 (inactive)
3,Cc1ccc(C2(C)CC/C(=N/N=C3/CCC(C)(c4ccc(C)c(C)c4)c4cc(C)c(C)cc43)c3cc(C)c(C)cc32)cc1C (stereo not drawn),0.135 (inactive)
4,O=C(O)C1C(C(=O)O)C2C(=O)C=CC1N2Cc1ccccc1 (stereo not drawn),0.0328 (inactive)
5,NCCSCCC(=O)O,-0.0504 (inactive)
6,C[N+]1(CCC(=O)c2ccccc2)CCC2CCC(C2)C1 (stereo not drawn),0.0296 (inactive)
7,NC(=O)N/N=C1/CCC(O)CC1CC(=O)O (stereo not drawn),-0.0076 (inactive)
8,COc1cc2c(cc1OC)C(CCN)=NCC2,-0.216 (inactive)
9,CC(C)(C)c1ccc(CN2CCN(C(c3ccccc3)c3ccc(Cl)cc3)CC2)cc1 (stereo not drawn),-0.0054 (inactive)
10,OCCN(CO)CO,-0.297 (inactive)
11,COC1/C=C\C=C(/C)C(=O)NC2=CC(=O)C(N)=C(CC(C)CC(OC)C(O)C(C)C=C(C)C1OC(N)=O)C2=O (stereo not drawn),-1.05 (active)
12,O=C(O)/C=C/C(=O)Nc1cccc2c1-c1ccccc1C2=O,-0.335 (inactive)
13,Fc1cccc(Cl)c1/C=N\N=C1c2ccccc2-c2ccccc21,-0.123 (inactive)
14,O=[N+]([O-])c1nccn1CC(O)CN1CCCCC1 (stereo not drawn),0.364 (inactive)
15,O=S(=O)(O)C(c1ccccc1)C(O)c1ccccc1 (stereo not drawn),-0.161 (inactive)
16,CC1(C)C(CC(=O)O)CCCC1CC(=O)O (stereo not drawn),-0.193 (inactive)
17,NCC(=O)Nc1ccccc1,-0.679 (active)
18,CC(C)Cn1cnc2c(Sc3c([N+](=O)[O-])ncn3C)nc(N)nc21,-0.473 (inactive)
19,O=C(O)C/C=C/CC(=O)O,-0.0603 (inactive)
20,O=C1c2cccc([N+](=O)[O-])c2C(=O)N1c1ncn[nH]1,-0.0931 (inactive)
21,Cc1[nH]n(-c2ccc(S(=O)(=O)O)cc2)c(=O)c1N=Nc1ccccc1,0.391 (inactive)
